Screening results from PubChem BioAssay.
CHRM1 PAM – human CHRM1 positive allosteric modulation. activation, % at 3 µM. P11229. AID 588819. CHO-K1 hM1, Fluo-8 calcium fluorescence, ACh EC20; 0% = ACh EC20, 100% = maximal ACh. 360,000 compounds, 0.088% hits; in the data active = activation above about 19%, passing the limit was not always enough
Target sequence (P11229 whole entry, looked up): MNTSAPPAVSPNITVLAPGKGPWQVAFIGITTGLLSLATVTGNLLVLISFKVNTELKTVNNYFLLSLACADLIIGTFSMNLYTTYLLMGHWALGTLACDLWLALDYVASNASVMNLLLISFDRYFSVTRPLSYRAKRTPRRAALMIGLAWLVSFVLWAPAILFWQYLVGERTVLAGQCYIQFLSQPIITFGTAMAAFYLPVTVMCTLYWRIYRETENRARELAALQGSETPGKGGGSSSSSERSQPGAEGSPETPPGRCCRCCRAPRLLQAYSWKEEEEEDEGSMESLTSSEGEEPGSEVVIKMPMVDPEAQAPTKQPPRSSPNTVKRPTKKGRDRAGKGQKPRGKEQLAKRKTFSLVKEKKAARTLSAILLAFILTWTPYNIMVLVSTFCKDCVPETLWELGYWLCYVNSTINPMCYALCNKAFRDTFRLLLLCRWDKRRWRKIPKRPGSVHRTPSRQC
M1 antag – blocks human M1 muscarinic receptor; P11229; CHO-K1 hM1, Fluo-8 calcium fluorescence, ACh EC80 antagonist; inhibition, % at 3 µM; 360,000 compounds, 1.3% hits; AID 588852;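 active = percent inhibition above its own plate's cutoff, namely the mean of that plate's compound wells plus 3 SD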;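 note: peak over basal fluorescence ratio during 140 s after agonist addition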
M1 ag parental – counter-screen for M1 agonists: effect in parental CHO-K1 cells; activation, % at 3 µM; 360,000 compounds, 0.48% hits; Fluo-8 calcium fluorescence; scaled to maximal ATP response, vehicle zero; AID 602248; in the data active = activation above about 15%;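 note: untransfected CHO-K1 host cells lacking M1 receptor as counterscreen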
M1 PAM parental – M1 PAM counterscreen hit in parental CHO-K1 cells. activation, % at 3 µM. ATP EC20, Fluo-8 calcium fluorescence; 0% at ATP EC20, 100% at ATP max. 360,000 compounds, 0.02% hits. AID 602247;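 active = activation above the run cutoff, the mean activation of all test compounds plus 3 SD, cut at about 40% in these data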;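 note: peak over basal fluorescence ratio in a 140 s read after ATP addition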
CHRM1 agonist – activates human CHRM1 receptor | activation, % at 3 µM | CHO-K1 hM1, Fluo-8 calcium fluorescence, agonist mode; 0% DMSO, 100% acetylcholine EC100 | 360,000 compounds, 0.33% hits;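 active = activation above the run's mean compound activation plus 3 SD, cut at about 16% in these data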;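 note: peak over basal fluorescence ratio within a 140 s kinetic read after compound addition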
CHO-K1 Ca antag – M1 antagonist counterscreen hit in parental CHO-K1 cells | ATP-induced calcium, Fluo-8 fluorescence | inhibition, % at 3 µM | 360,000 compounds, 0.6% hits;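 active = inhibition above a per-plate cutoff, the plate's mean sample inhibition plus 3 SD, cut at about 24% in these data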
Large screens that a line does not name were inactive. Compounds with a hit are over-represented: about 2.3% of the library has one in this group of screens.

Cn1nc(C(=O)Nc2ccc3c(c2)OCO3)c2ccccc2c1=O	CHRM1 PAM 26.6
CC1(O)c2ccccc2C(=O)N1Cc1ccccc1 (stereo unspecified)	CHO-K1 Ca antag 27.1
CC(C)[C@@H](C(=O)NCC1CCC(C(=O)O)CC1)n1nnc2ccccc2c1=O (stereo partly specified)	none
CCCCn1nnnc1C(c1cccc2ccccc12)N1CCN(C/C=C/c2ccccc2)CC1 (stereo unspecified)	M1 antag 95
CC1(C)Oc2ccc3ccc(=O)oc3c2/C(=C/Nc2cccc(O)c2)C1=O	CHO-K1 Ca antag 29.4
O=C1NN=C2CCCCCCC12 (stereo unspecified)	M1 antag 97.8
O=C1CN(C(=O)c2cc3ccccc3oc2=O)C(c2ccccc2)c2cc(F)ccc2N1 (stereo unspecified)	none
CC1CCC2(CC1)NC(=O)N(CC(=O)Nc1ccc(C(N)=O)cc1)C2=O (stereo unspecified)	none
CCc1ccc(NC(=O)c2ccc3c(=O)n4c(nc3c2)CCCCC4)cc1	none
Cc1ccc(C2=NN(C(=O)CCCC(=O)O)C(c3ccc4c(c3)OCO4)C2)cc1 (stereo unspecified)	none
CC[C@H]1c2[nH]c3ccccc3c2C[C@H]2C(=O)N(c3ccc(F)cc3)C(=O)N21	CHO-K1 Ca antag 24
C[C@@H]1CN([C@@H](C)CO)C(=O)c2cc(-c3cccnc3)cnc2O[C@H]1CN(C)C(=O)c1cccc(F)c1	none
CCOc1ccc(S(=O)(=O)Nc2nc3ccc(OC)cc3s2)cc1	none
CCC(=O)N1CCN(c2ccc(NC(=O)COc3ccccc3[N+](=O)[O-])cc2)CC1	M1 antag 31
COc1ccc2cc(C3(C)NC(=O)N(CC(=O)N4CCCCC4)C3=O)ccc2c1 (stereo unspecified)	none
COCCCNCCCCOc1ccc(OCc2ccccc2)cc1	none
Cc1ccc(S(=O)(=O)N2C[C@H]3C(=O)C[C@@H](c4ccccc4F)N(S(=O)(=O)c4ccc(C)cc4)[C@H]3C[C@H]2c2ccccc2F)cc1	CHO-K1 Ca antag 29.4
COc1ccc(CCNC(=O)Nc2cccc([N+](=O)[O-])c2)cc1	M1 ag parental 15
CCN(CC(=O)NC1CCS(=O)(=O)C1)C(C)C(=O)Nc1ccc(F)cc1 (stereo unspecified)	none
COc1ccc(N(C(C)=O)c2nc3ccccc3[nH]2)cc1	none
Cc1ccccc1S(=O)(=O)N(CC(O)CN1CCCCC1)c1ccccc1 (stereo unspecified)	none
Cc1cccc2c(=O)c(C(=O)NCCc3ccccc3)c[nH]c12	M1 antag 30
Nc1nnc2cc(Cl)ccc2n1	CHRM1 PAM 28.0
CCN1/C(=C/c2sc(-c3ccccc3C)c[n+]2C)Sc2ccccc21	M1 antag 48, CHO-K1 Ca antag 34
COc1ccc(CN2C(=O)CCCC2(C)c2nc3ccccc3[nH]2)cc1 (stereo unspecified)	none (no result: CHRM1 PAM, M1 antag, CHRM1 agonist)
CC(C)[C@H](NC(=O)c1ccc(F)cc1)C(=O)NC1=NCCS1	none
COC1OC2COC(c3ccccc3)OC2C(OC(C)=O)C1OC(C)=O (stereo unspecified)	none
OCC1OC(n2cnc3c(SCc4ccccc4)nc(NO)nc32)C(O)C1O (stereo unspecified)	M1 antag 71
N#Cc1ccccc1S(=O)(=O)c1ccccc1C(=O)Nc1ccccc1	none
CCCCCCn1c(=O)[nH]c2nc3cc(N)c(C)cc3nc2c1=O	M1 antag 32, M1 ag parental 60, CHRM1 agonist 61, CHO-K1 Ca antag 29
COc1ccc(CCNC(=O)c2cc(=O)c3cc(C)ccc3o2)cc1OC	M1 ag parental 17
CNc1ncc(Cc2ccccc2)s1	CHO-K1 Ca antag 24.2
OC[C@@H]1CN(CCN2CCOCC2)C[C@H](n2cnc3c(Nc4ccccc4)ncnc32)O1	none
CSCC(=O)NS(=O)(=O)c1ccc(C)cc1	CHO-K1 Ca antag 28
COc1ccc(CCNC(=S)NC2CCN(Cc3ccccc3)CC2)cc1OC	none
CC(C)(C)c1cc(NC(=O)Nc2ccc(Br)cc2Cl)no1	M1 antag 28
O=C(CCCOc1ccc(Br)cc1)Nc1ccc(S(=O)(=O)N2CCOCC2)cc1	M1 antag 32
Cc1ccc2c(c1)nnn2C1CCN(S(C)(=O)=O)CC1	CHO-K1 Ca antag 23.9
O=C(c1ccco1)N1N=C(c2ccccc2O)CC1c1cccs1 (stereo unspecified)	none
COc1ccc(N=Cc2c(O)c3ccccc3n2C(C)=O)cc1	none
CC1CCCCC1NC(=O)CNC(=O)c1cccs1 (stereo unspecified)	none
COc1ccc(CC(=O)NCC2CCCN(Cc3ccccc3Cl)C2)cc1 (stereo unspecified)	none
CCOCCCNc1nc2c(c(=O)[nH]c(=O)n2C)n1CCCc1ccccc1	CHO-K1 Ca antag 26
O=C(Nc1cccc(Cl)c1)c1cccc(N2C(=O)C3CC=CCC3C2=O)c1 (stereo unspecified)	M1 ag parental 17
COc1ccc(C(=O)CN2C(=O)c3ccccc3C2=O)cc1	none
COc1cc(C(=O)NCc2nnc(SCC(=O)NC3CCCC3)o2)cc(OC)c1OC	none
Cc1ccc(C2(C)NC(=O)N(CC(=O)Nc3ccc(Cl)c(S(=O)(=O)N4CCCCC4)c3)C2=O)cc1 (stereo unspecified)	none
CC1CN(CC(O)COC(c2ccc(Cl)cc2)c2ccc(Cl)cc2)CC(C)O1 (stereo unspecified)	none
COc1ccc(NC(=O)COC(=O)c2c3c(nc4ccccc24)CCCC3)cc1	M1 antag 32
Fc1ccc(/C=C2\CCCC3=C2Nc2ncnn2C3c2ccc(F)cc2)cc1 (stereo unspecified)	M1 antag 32
O=c1cc(-c2ccccc2Cl)oc2c(NS(=O)(=O)c3cccs3)ccc(O)c12	none
CC1CCC2(CC1)NC(=O)N(CC(=O)Nc1ccc(F)cc1)C2=O (stereo unspecified)	none
C=CCc1c(C)[nH]c(=O)[nH]c1=O	none
Cc1ccc(S(=O)(=O)Nc2ccc3c(c2)nc(CCN2CCCCC2)n3C)cc1	none
O=S(=O)(NCc1ccccc1)c1ccc(S(=O)(=O)N(Cc2cccs2)CC2CCCO2)cc1 (stereo unspecified)	CHO-K1 Ca antag 27.8
O=C(COC(=O)/C=C/c1ccc([N+](=O)[O-])cc1)NNC(=O)c1ccccc1	none
CCc1nnc(NC(=O)CCC(=O)N2CCN(Cc3ccc(F)cc3)CC2)s1	CHRM1 agonist 16.0
